Inconclusive results are not listed. Where a call stands in place of a potency, no number is given. The source made the active and inactive calls. Calls follow the shape of the dose curve; as a rule, active = well fitted curve in the direction sought with a large enough effect; inconclusive = small, poorly fitted or top-dose-only effect, or another doubt; inactive = no such curve, though single readings can be large; an effect the other way counts as inactive or inconclusive.
Key:
[1] = MultiTox-Fluor Cytotoxicity Assay - LYMP1-002 - Live Cells (AID 955); details: LYMP1-002 lymphoblastoid live-cell protease fluorescence viability; series mostly up to 46.1 µM;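 also: cells exposed to compound for 16 hours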
How it was run: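 Human lymphoblastoid LYMP1-002 cells, 2500/well, treated 16 h at 37 C in complete medium. Live-cell protease activity via GF-AFC fluorescence (Ex/Em 405/510) after 60 min reagent incubation; AC50 from Hill fits.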

[2] = MultiTox-Fluor Cytotoxicity Assay - LYMP1-002 - Dead Cells (AID 960); details: LYMP1-002 lymphoblastoid cells, dead-cell protease fluorescence; series mostly up to 46.1 µM;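 also: cells exposed to compound for 16 h at 37 °C; nearly all actives have a fitted effect of over 60% in size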
How it was run: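 Human lymphoblastoid LYMP1-002 cells, 2500/well, treated 16 h at 37 C; dead-cell protease cleavage of bis-AAF-R110 read by fluorescence (485/520); normalized to DMSO and 15 uM tetraoctylammonium bromide; AC50 from Hill fit.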

[3] = MultiTox-Fluor Cytotoxicity Assay - LYMP1-003 - Dead Cells (AID 961); details: LYMP1-003 lymphoblastoid cells, dead-cell protease fluorescence; series mostly up to 92.2 µM;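 also: cells exposed to compound for 16 h at 37 °C; nearly all actives have a fitted effect of over 70% in size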; also: potency is read from the fitted curve at half-maximal effect
How it was run: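 Human lymphoblastoid LYMP1-003 cells (2500/well) were treated with compounds for 16 hr at 37 C in complete medium. Dead-cell protease release was read by bis-AAF-R110 fluorescence (Ex/Em 485/520). AC50 came from Hill fits, normalized to DMSO and 15 uM tetraoctylammonium bromide.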

[4] = MultiTox-Fluor Cytotoxicity Assay - LYMP1-003 - Live Cells (AID 962); details: LYMP1-003 lymphoblastoid cells, MultiTox-Fluor live-cell protease fluorescence; series mostly up to 92.2 µM;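 also: cells exposed to compound for 16 hours at 37 °C; cytotoxic hits lower the live-cell protease signal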
How it was run: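 LYMP1-003 lymphoblastoid cells, 2500/well in complete medium, treated 16 h at 37 C; live-cell protease cleavage of GF-AFC read by fluorescence (Ex/Em 405/510) after 60 min reagent; AC50 from Hill fits of concentration-response.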

[5] = Cell Viability - LYMP1-003 - Assay at 24 hr (AID 963); details: LYMP1-003 lymphoblastoid cell viability; series mostly up to 92.2 µM; also: potency is read from the fitted curve at half-maximal effect
How it was run: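 Human lymphoblastoid LYMP1-003 cells, 2500/well, treated 24 h at 37 C in complete medium. Viability read as intracellular ATP by CellTiter-Glo luminescence after 30 min at room temperature; AC50 from Hill-equation fits of qHTS concentration-response.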

[6] = Cell Viability - LYMP1-003 - Assay at 40 hr (AID 964); details: LYMP1-003 lymphoblastoid viability; series mostly up to 92.2 µM; also: nearly all actives have a fitted effect of over 60% in size; also: potency is read from the fitted curve at half-maximal effect
How it was run: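 LYMP1-003 human lymphoblastoid cells, 2500/well, preincubated 5 h at 37 C, then treated with compound for 40 h at 37 C. Intracellular ATP read by CellTiter-Glo luminescence after 30 min at room temperature; AC50 from Hill-equation fits.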

[7] = Cell Viability - LYMP2-003 (AID 965); details: LYMP2-003 lymphoblastoid cell viability; series mostly up to 92.2 µM;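 also: cells exposed to compounds for 24 h before reading; nearly all actives have a fitted effect of over 50% in size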; also: potency is read from the fitted curve at half-maximal effect
How it was run: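 CellTiter-Glo luminescence (cellular ATP) after 24 h compound exposure at 37 C in complete medium; 2500 cells/well, 5 h settling beforehand. Concentration-response fitted to standard Hill equation for AC50. Tetraoctylammonium bromide served as positive control.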

[8] = Cell Viability - LYMP2-004 (AID 966); details: LYMP2-004 lymphoblastoid cell viability, qHTS; series mostly up to 92.2 µM; also: nearly all actives have a fitted effect of over 65% in size
How it was run: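 Lymphoblastoid LYMP2-004 cells, 2500 per well, were preincubated for 5 hr and then treated with compound for 24 h at 37 C in complete medium. Viability was read as cellular ATP by CellTiter-Glo luminescence, and AC50 values were taken from Hill fits to concentration-response data.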

[9] = Cell Viability - LYMP2-005 (AID 967); details: LYMP2-005 lymphoblastoid cell viability; series mostly up to 92.2 µM; also: potency is read from the fitted curve at half-maximal effect
How it was run: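 Steps: seed 2500 LYMP2-005 cells/well, incubate 5 h at 37 C, add compound, incubate 24 h at 37 C, add CellTiter-Glo, wait 30 min at RT, read luminescence. Concentration-response data fitted to Hill equation for AC50.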

[10] = Cell Viability - LYMP2-009 (AID 968); details: LYMP2-009 lymphoblastoid cell viability; series mostly up to 92.2 µM; also: nearly all actives have a fitted effect of over 55% in size; also: potency is read from the fitted curve at half-maximal effect
[11] = Cell Viability - LYMP2-011 (AID 969); details: LYMP2-011 lymphoblastoid cells viability; series mostly up to 92.2 µM; also: nearly all actives have a fitted effect of over 60% in size; also: potency is read from the fitted curve at half-maximal effect
How it was run: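 2500 cells/well in complete medium, compound-treated 24 h at 37 C. Viability read as intracellular ATP by CellTiter-Glo luminescence after 30 min at room temperature. AC50 from Hill fits of qHTS concentration-response data.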

[12] = Cell Viability - LYMP2-013 (AID 970); details: LYMP2-013 lymphoblastoid cells viability; series mostly up to 92.2 µM; also: nearly all actives have a fitted effect of over 55% in size; also: potency is read from the fitted curve at half-maximal effect
How it was run: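 Human lymphoblastoid LYMP2-013 cells, 2500/well, treated 24 h at 37 C in complete medium; viability as intracellular ATP by CellTiter-Glo luminescence after 30 min. AC50 from Hill fits of qHTS concentration-response.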

[13] = Cell Viability - LYMP2-015 (AID 971); details: LYMP2-015 lymphoblastoid cell viability; series mostly up to 92.2 µM; also: nearly all actives have a fitted effect of over 55% in size; also: potency is read from the fitted curve at half-maximal effect
How it was run: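 LYMP2-015 human lymphoblastoid cells (2500/well) in complete medium, compound-treated 24 h at 37 C; viability read as cellular ATP by CellTiter-Glo luminescence after 30 min at room temperature. AC50 from Hill-equation fits of qHTS concentration-response data.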

[14] = Cell Viability - LYMP2-017 (AID 972); details: LYMP2-017 lymphoblastoid cell viability; series mostly up to 92.2 µM; also: nearly all actives have a fitted effect of over 55% in size; also: potency is read from the fitted curve at half-maximal effect
How it was run: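 LYMP2-017 human lymphoblastoid cells (2500/well) settled 5 hr at 37 C, then exposed to compound 24 hr at 37 C in complete medium. Viability taken as intracellular ATP by CellTiter-Glo luminescence after 30 min at RT; AC50 from Hill fits.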

[15] = Cell Viability - LYMP2-019 (AID 973); details: LYMP2-019 lymphoblastoid cell line viability; series mostly up to 92.2 µM; also: nearly all actives have a fitted effect of over 55% in size; also: potency is read from the fitted curve at half-maximal effect
How it was run: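 Human lymphoblastoid LYMP2-019 cells (2500/well) preincubated 5 h at 37 C, then treated 24 h at 37 C in complete medium. Viability by CellTiter-Glo ATP luminescence after 30 min at room temperature; AC50 from Hill fits.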

[16] = Cell Viability - LYMP2-021 (AID 974); details: LYMP2-021 lymphoblastoid cells viability; series mostly up to 92.2 µM; also: potency is read from the fitted curve at half-maximal effect
How it was run: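 Human lymphoblastoid LYMP2-021 cells, 2500/well in complete medium, treated 24 hours at 37 C. Intracellular ATP by CellTiter-Glo luminescence (30 min, RT); AC50 from Hill fits of concentration-response.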

[17] = Cell Viability - LYMP2-023 (AID 975); details: LYMP2-023 lymphoblastoid cell viability; series mostly up to 92.2 µM; also: nearly all actives have a fitted effect of over 55% in size; also: potency is read from the fitted curve at half-maximal effect
How it was run: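 LYMP2-023 human lymphoblastoid cells, 2500/well, preincubated 5 hr at 37 C, then compound-treated 24 hr at 37 C in complete medium. CellTiter-Glo luminescence (ATP) after 30 min at room temperature; AC50 from Hill-equation fits; tetraoctylammonium bromide positive control.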

[18] = Cell Viability - LYMP2-025 (AID 976); details: LYMP2-025 lymphoblastoid cell viability; series mostly up to 92.2 µM
How it was run: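 Human lymphoblastoid LYMP2-025 cells, 2500/well, exposed 24 h at 37 C in complete medium in 1536-well qHTS. Viability as cellular ATP by CellTiter-Glo luminescence; AC50 from Hill fits of concentration-response data.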

[19] = Cell Viability - LYMP2-002 (AID 977); details: LYMP2-002 lymphoblastoid cell viability, qHTS; series mostly up to 92.2 µM
How it was run: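 Luminescent ATP readout (CellTiter-Glo, 30 min room temperature) after 24 h compound exposure at 37 C of a human lymphoblastoid line, 2500 cells/well. AC50 values derived by standard Hill fitting of qHTS concentration-response data.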

[20] = Cell Viability - LYMP2-006 (AID 978); details: LYMP2-006 lymphoblastoid cell viability, qHTS; series mostly up to 92.2 µM; also: nearly all actives have a fitted effect of over 60% in size; also: potency is read from the fitted curve at half-maximal effect
How it was run: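 qHTS, 1536-well; 2500 cells/well, 5 hr 37 C; cpd 24 hr 37 C; CellTiter-Glo 30 min RT; luminescence. Tetraoctylammonium bromide pos. ctrl. AC50 via Hill eqn.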

SMILES | Potency [1] | Potency [2] | Potency [3] | outcome [4] | Potency [5] | Potency [6] | Potency [7] | Potency [8] | Potency [9] | Potency [10] | Potency [11] | Potency [12] | Potency [13] | Potency [14] | Potency [15] | Potency [16] | Potency [17] | outcome [18] | outcome [19] | Potency [20]
CO | inactive | inactive | inactive | inactive | inactive | inactive | inactive | inactive | inactive | inactive | inactive | inactive | inactive | inactive | inactive | inactive | inactive | inactive | inactive | inactive
Nc1ccc(N=Nc2ccccc2)c(N)n1 | inactive | inactive | inactive | inactive | inactive | inactive | inactive | inactive | inactive | inactive | inactive | inactive | inactive | inactive | inactive | inactive | inactive | inactive | inactive | inactive
CC(C)(C)CC(C)(C)c1ccc(OCCO)cc1 | inactive | inactive | inactive | inactive | inactive | inactive | inactive | inactive | inactive | inactive | inactive | inactive | inactive | inactive | – | inactive | inactive | – | inactive | inactive
OB(O)O | inactive | – | inactive | inactive | inactive | inactive | inactive | inactive | inactive | inactive | inactive | inactive | inactive | inactive | inactive | inactive | inactive | inactive | inactive | inactive
O=c1n(CC2CO2)c(=O)n(CC2CO2)c(=O)n1CC1CO1 (stereo unspecified) | – | – | 50.1 µM (active) | inactive | 39.8 µM (active) | 15.8 µM (active) | 31.6 µM (active) | – | 20 µM (active) | 39.8 µM (active) | 39.8 µM (active) | 50.1 µM (active) | 39.8 µM (active) | 39.8 µM (active) | 39.8 µM (active) | 31.6 µM (active) | 39.8 µM (active) | – | – | 39.8 µM (active)
CC1=CCC2CC1C2(C)C (stereo unspecified) | inactive | inactive | inactive | inactive | inactive | inactive | inactive | inactive | inactive | inactive | inactive | inactive | inactive | inactive | inactive | inactive | inactive | inactive | inactive | inactive
CC1=CC(=O)NS(=O)(=O)O1 | inactive | inactive | inactive | inactive | inactive | inactive | inactive | inactive | – | inactive | inactive | inactive | inactive | inactive | inactive | inactive | inactive | inactive | inactive | inactive
CCCCC | inactive | inactive | inactive | inactive | inactive | inactive | inactive | inactive | inactive | inactive | inactive | inactive | inactive | inactive | inactive | inactive | inactive | inactive | inactive | inactive
ClC(Cl)Cl | inactive | inactive | inactive | inactive | inactive | inactive | inactive | inactive | inactive | inactive | inactive | inactive | inactive | inactive | inactive | inactive | inactive | inactive | inactive | inactive

— PubChem BioAssay (NCATS)
